Source: PubChem
Rows were chosen to be rich in hits. Some 19% of all compounds tested hit in one or more screens of this group.
DT40 TDP1 no CPT: qHTS for Inhibitors of human tyrosyl-DNA phosphodiesterase 1 (TDP1): qHTS in cells in absence of CPT; hit rate 15% among 420,000; DT40 Tdp1-/- hTDP1 cells, no CPT, ATP luminescence, 48 h; AID 686978, 2013; Potency, µM (doses to about 46.2 µM), for the others: at the highest dose activity change, negative = growth inhibition, hits mostly inhibitors; further: potency means the concentration at half of the fitted maximal effect; nearly all actives have a fitted effect of over 55% in size
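A cellular qHTS used chicken DT40 cells lacking endogenous Tdp1 but carrying stably transfected human TDP1. Compounds were applied without camptothecin, and cell growth kinetics were judged by ATP-dependent luminescence after ≥48 hr.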
DT40 TDP1 CPT: DT40-hTDP1 cell growth loss with CPT; chicken DT40 Tdp1-/-;hTDP1 cells + 20 nM CPT, ATP luminescence, 48 h; Potency, µM (doses to about 46.2 µM), without a hit: at the highest dose activity change, negative = growth inhibition, usual class: inhibitors; hit rate 12% among 420,000; further: potency means the concentration at half of the fitted maximal effect; nearly all actives have a fitted effect of over 55% in size
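Cell growth measured by CellTiter-Glo luminescence after a minimum 48 h, 37 C compound exposure with 20 nM CPT in Tdp1-knockout DT40 cells stably expressing hTDP1, seeded 400/well; qHTS titration format.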
IL1B secr inh: inflammasome signaling inhibition, IL-1 beta readout; THP-1 LPS/ATP IL-1B secretion, AlphaLISA, 16 h; stronger effect = lower value; activity change, % at 57.5 µM; hit rate 4.7% among 360,000; AID 743279; in the data active means activity change below about -50%; inconclusive means mostly about -30% to -49%
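THP-1 cells pretreated 1 hr with compounds (up to 57.5 uM final), then stimulated with LPS (250 ng/mL final) plus ATP (1.25 mM final); secreted IL-1B measured by AlphaLISA after 16 hr, decreased signal indicating inhibition.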
ELG1 repair inh: inhibitors of ELG1-dependent DNA repair in HEK293T cells. HEK293T ELG1-luciferase reporter, luminescence, 16 h; DNA damage induced by 5-fluorouridine. Potency, µM (series often up to 46.1 µM), inactives show at the top dose activity change, negative = inhibition, hits mostly inhibitors. hit rate 2.3% among 330,000. AID 504467; further: potency means the concentration at half of the fitted maximal effect; nearly all actives have a fitted effect of over 55% in size
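In this reporter screen, reduction of luminescence relative to DMSO vehicle indicated activity. Compounds and 5-fluorouridine were added together to 2,000 cells per well, incubated for 16 hr at 37 °C, then developed with ONE-Glo.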
HT1080 IDH1KD tx: toxicity to HT-1080 IDH1 knockdown cells (counter line) | HT-1080 IDH1 knockdown viability, ATP luminescence, 48 h | Potency, µM (top dose mostly 46.1 µM), for inactives: at the highest dose activity, negative = toxicity, actives largely listed as cytotoxic | hit rate 2% among 360,000;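 further: potency means the concentration at half of the fitted maximal effect; 0% = DMSO wells and -100% = cell-free medium wells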
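In this qHTS, HT-1080 cells depleted of IDH1 are exposed for 48 h at 37 °C to compound titrations. Toxicity is scored from CellTiter-Glo luminescence, with DMSO as full viability and medium alone as none.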
HT1080NT lethal: kills 2HG-producing HT-1080-NT fibrosarcoma cells. HT-1080-NT fibrosarcoma viability, CellTiter-Glo ATP luminescence, 48 h. Potency, µM (titrated, usually from 46.1 µM), inactives show top-dose activity, negative = less viability, hits mostly cytotoxic. hit rate 1.6% among 360,000;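 further: NT is the 2HG producing partner of a matched IDH1 knockdown line; potency means the concentration at half of the fitted maximal effect; 0% = DMSO-treated cells and -100% = media-only wells without cells; nearly all actives have a fitted effect of over 55% in size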
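Fibrosarcoma NT cells, 750 per well in 5% FBS RPMI, were exposed to compound for 48 hours. Viability: CellTiter-Glo luminescence.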
Starred values were filed as active, the others as inactive. Unless noted, the call rests on the fitted dose curve; in most records, active means well fitted curve in the direction sought with a large enough effect; inconclusive means small, poorly fitted or top-dose-only effect, or another doubt; inactive means no such curve, though single readings can be large; an effect the other way counts as inactive or inconclusive. Unless noted, on the % scale 0 is the no-effect control and ±100 the full control effect.

For COc1ccc(OC)c(N=C2SCCCN2C(=O)c2ccc(N3C(=O)CCC3=O)cc2)c1 the results were ELG1 repair inh 12%.
`Cc1ccc(S(=O)(=O)CC(O)COc2ccc(F)cc2Cl)cc1` (stereo not given) gave DT40 TDP1 no CPT inconclusive, DT40 TDP1 CPT 13%, IL1B secr inh -8, ELG1 repair inh 6%, HT1080 IDH1KD tx -17% and HT1080NT lethal -8%.
`CCN1C(=O)[C@@H]2[C@@H](c3ccc(-c4ccc(Cl)c(Cl)c4)cc3)N3CCCC[C@@]3(C(=O)OC)[C@@H]2C1=O` gave DT40 TDP1 no CPT 16µM*, DT40 TDP1 CPT 18µM*, IL1B secr inh -3, ELG1 repair inh 2%, HT1080 IDH1KD tx 3% and HT1080NT lethal 10%.
`O=C(Nc1cccc(C(=O)N2CCCC2)c1)C1CC1` gave DT40 TDP1 no CPT -6%, DT40 TDP1 CPT 0%, IL1B secr inh 8, HT1080 IDH1KD tx 8% and HT1080NT lethal 7%.
CC1(C(=O)Nc2ccc3nc[nH]c3c2)CCN1C(=O)c1ccccc1CCc1ccccc1 (stereo not given) was read as DT40 TDP1 no CPT inconclusive, DT40 TDP1 CPT inconclusive, IL1B secr inh -16, HT1080 IDH1KD tx -24% and HT1080NT lethal -3%.
CC(C)(C)c1cc(S(=O)(=O)CCc2ccccn2)cc(C(C)(C)C)c1F was read as DT40 TDP1 no CPT 15µM*, DT40 TDP1 CPT 13µM*, IL1B secr inh -88*, ELG1 repair inh -8%, HT1080 IDH1KD tx inconclusive and HT1080NT lethal inconclusive.
CCN(CC)c1ccc(-c2n[nH]c(=S)n2-c2ccccc2)cc1 was read as DT40 TDP1 no CPT 23µM*, DT40 TDP1 CPT 18µM*, IL1B secr inh 23, ELG1 repair inh inconclusive, HT1080 IDH1KD tx 21µM* and HT1080NT lethal inconclusive.
`CC(=O)OC1=CN(Cc2ccccc2)S(=O)(=O)c2ccccc21` gave DT40 TDP1 no CPT -8% and DT40 TDP1 CPT -3%.
Screening Cc1onc(-c2ccccc2Cl)c1C(=O)Nc1ccc(OCC(=O)N2CCOCC2)cc1 returned DT40 TDP1 no CPT -4%, DT40 TDP1 CPT -14%, IL1B secr inh 3, ELG1 repair inh 9.2µM*, HT1080 IDH1KD tx 13% and HT1080NT lethal 5%.
COc1ccccc1N1CCN(C(=O)CCc2nnc3n(C)c(=O)c4sccc4n23)CC1 was read as DT40 TDP1 no CPT -22% and DT40 TDP1 CPT 0%.
Cc1cc(C)nc(/N=C(\N)Nc2cccc(OCc3ccccc3)c2)n1 was read as DT40 TDP1 no CPT 12µM*, DT40 TDP1 CPT 16µM*, IL1B secr inh -68*, ELG1 repair inh 21µM*, HT1080 IDH1KD tx inconclusive and HT1080NT lethal inconclusive.
Cc1cccc(COC[C@H](CC(C)C)N2CCN(C(=O)c3ccc(C(F)(F)F)cc3)CCC2=O)c1 was read as DT40 TDP1 no CPT 16µM*, DT40 TDP1 CPT inconclusive, IL1B secr inh inconclusive, HT1080 IDH1KD tx inconclusive and HT1080NT lethal -24%.
